Test results reported in PubChem BioAssay (Tox21).
Several values for one entry are separate records, joined by “and”; a condition that tells them apart may be missing. Equal entries are not always repeated. Results filed as inconclusive are left out. Where a call stands in place of a potency, no number is given. The source holds several records for some structures; these can differ, active in one and inactive in another. Activity calls are given as the source filed them. Calls follow the shape of the dose curve; as a rule, active = well fitted cell-killing curve with a large enough effect in the repeat runs; inconclusive = weak or mixed curves, or effect the other way; inactive = no such curve, though single readings can be large or run the other way.

Experiment: qHTS assay to identify small molecule antagonists of the vitamin D receptor (VDR) signaling pathway - cell viability counter screen (AID 743225); also: nearly all actives have a fitted effect of over 50% in size
Settings: VDR-bla HEK293T viability, CellTiter-Glo luminescence, 16 h; series mostly up to 61 µM
In short: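 Parallel cytotoxicity test: VDR-UAS-bla HEK 293T, 3 nM (final) 1-alpha,25-dihydroxyvitamin D3 with test compound, 16 h, 37C. Endpoint is CellTiter-Glo luminescence in the same wells.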
Potency is read from the fitted curve at half-maximal effect.

| SMILES | Potency |
| --- | --- |
| CCCCCCCCCC(=O)O | inactive |
| NS(=O)(=O)c1cc2c(cc1Cl)NC=NS2(=O)=O | inactive |
| CC(C)Cc1ccccc1 | inactive |
| Clc1cc(Cl)c(Cl)cc1Cl | inactive |
| CCCCC(CC)COC(C)=O (stereo not drawn) | inactive |
| NCCNCCNCCNCCN | inactive |
| CCOC(=O)C1OC1c1ccccc1 (stereo not drawn) | inactive |
| CC1COc2ccccc2N1C(=O)C(Cl)Cl (stereo not drawn) | inactive |
| CCCCCCCCC | inactive |
| Cc1cc(O)cc(C)c1Cl | inactive |
| CC1=C(/C=C/C(C)=C/C=C/C(C)=C/CO)C(C)(C)CCC1 | inactive |
| CC1(C)O[C@@H]2C[C@H]3[C@@H]4C[C@H](F)C5=CC(=O)CC[C@]5(C)[C@H]4[C@@H](O)C[C@]3(C)[C@]2(C(=O)CO)O1 | inactive |
| Nc1nc2ncc(CNc3ccc(C(=O)N[C@@H](CCC(=O)O)C(=O)O)cc3)nc2c(=O)[nH]1 | inactive |
| ClC1=C(Cl)C(Cl)(Cl)C(Cl)=C1Cl | inactive |
| CS(=O)(=O)c1ccc([C@@H](O)[C@@H](CO)NC(=O)C(Cl)Cl)cc1 | inactive |
| OC1CCCC1 | inactive |
| CC(C)(N=C=O)c1cccc(C(C)(C)N=C=O)c1 | inactive |
| OCCOCCOCCOCCO | inactive |
| C=C1C2CCC(C2)C1(C)C (stereo not drawn) | inactive |

| SMILES | Potency |
| --- | --- |
| O=S(=O)(Oc1ccc(Cl)cc1Cl)c1ccccc1 | inactive |
| C[C@@H]1O[C@@H](OC[C@H]2O[C@@H](Oc3c(-c4ccc(O)c(O)c4)oc4cc(O)cc(O)c4c3=O)[C@H](O)[C@@H](O)[C@@H]2O)[C@H](O)[C@H](O)[C@H]1O | inactive |
| Cn1c([N+](=O)[O-])cnc1COC(N)=O | inactive |
| CC(C)(C)C1CCC(O)CC1 (stereo not drawn) | inactive |
| C=C1CC[C@H](O)CC1=C/C=C1\CCC[C@]2(C)[C@@H]([C@H](C)/C=C/[C@H](C)C(C)C)CC[C@@H]12 | inactive |
| CC1=C(CC(=O)O)c2cc(F)ccc2/C1=C\c1ccc(S(C)=O)cc1 (stereo not drawn) | inactive |
| CCOC(=O)/C=C\C(=O)OCC | inactive |
| CCCCC(CC)C(=O)OCCOCCOCCOC(=O)C(CC)CCCC (stereo not drawn) | inactive |
| O=[N+]([O-])C(CO)(CO)CO | inactive |
| CC1CC(OC(=O)c2ccccc2O)CC(C)(C)C1 (stereo not drawn) | inactive |
| CCCCC(CC)COC(=O)/C=C\C(=O)OCC(CC)CCCC (stereo not drawn) | inactive |
| CCCCCCCCCCCCN | inactive and 54.9 µM (active) |
| C=C(C)C(=O)OCCC[Si](OC)(OC)OC | inactive |
| COC(=O)c1ccccc1O | inactive |
| Cc1ccc(C)c(C)c1 | inactive |
| C=C(C)C(=O)OCCCCCCCCCCCC | inactive |
| Nc1cc(-c2ccncc2)c[nH]c1=O | inactive |
| O=C1CCCCC1 | inactive |
| CCc1ccc(O)cc1 | inactive |
